Paper PMC5540273 (PLoS ONE, 2017)

Experiments:
Conditions in all cases: concentration: 1 μM, replicates: in singlicate; n = 1
EPHA7 = test system: EPHA7
EPHA8 = test system: EPHA8
EPHB1 = test system: EPHB1
EPHB2 = test system: EPHB2
EPHB3 = test system: EPHB3
EPHB4 = test system: EPHB4
EPHB6 = test system: EPHB6
ERBB2 = test system: ERBB2
ERBB3 = test system: ERBB3
ERBB4 = test system: ERBB4
ERK1 = test system: T1, ERK1
T1 construct: gene MAPK3

ERK2 = test system: T2, ERK2
T2 construct: gene MAPK1

ERK3 = test system: T3, ERK3
T3 construct: gene MAPK6

ERK4 = test system: T4, ERK4
T4 construct: gene MAPK4

ERK5 = test system: T5, ERK5
T5 construct: gene MAPK7

ERK8 = test system: T6, ERK8
T6 construct: gene MAPK15

ERN1 = test system: ERN1
FAK = test system: T7, FAK
T7 construct: gene PTK2

FER = test system: FER
FES = test system: FES
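Further: KINOMEscan kinase panel screen.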

SMILES | %Inh (EPHA7) | %Inh (EPHA8) | %Inh (EPHB1) | %Inh (EPHB2) | %Inh (EPHB3) | %Inh (EPHB4) | %Inh (EPHB6) | %Inh (ERBB2) | %Inh (ERBB3) | %Inh (ERBB4) | %Inh (ERK1) | %Inh (ERK2) | %Inh (ERK3) | %Inh (ERK4) | %Inh (ERK5) | %Inh (ERK8) | %Inh (ERN1) | %Inh (FAK) | %Inh (FER) | %Inh (FES)
CCCCc1nn2ncccc2c1-c1ccnc(Nc2ccc(N3CCN(C)CC3)cc2)n1 [GW684941] | 0% | 73% | 65% | 26% | 18% | 62% | 97.7% | 69% | 72% | 66% | 0% | 0% | 46% | 0% | 0% | 63% | 0% | 0% | 47% | 14%
COc1cc(Nc2nccc(-c3c(-c4cccc(NC(=O)c5c(F)cccc5F)c4)nn4ncccc34)n2)cc(OC)c1OC [GSK327238] | 9% | 56% | 35% | 93% | 0% | 15% | 97.4% | 98.6% | 96% | 99.4% | 6% | 15% | 3% | 29% | 68% | 0% | 30% | 38% | 77% | 50%
Fc1ccc(-c2ncn(C3CCNCC3)c2-c2ccnc(Oc3ccc(-c4ccccc4)cc3)n2)cc1 [SB-245391] | 3% | 8% | 10% | 6% | 16% | 17% | 15% | 62% | 33% | 6% | 47% | 2% | 0% | 15% | 9% | 31% | 45% | 12% | 0% | 27%
Cl.Cl.NCC(NCc1ccc(-c2ccnc3[nH]ccc23)s1)c1ccccc1 (stereo not drawn) [GSK1321565] | 0% | 0% | 13% | 0% | 5% | 7% | 27% | 0% | 19% | 11% | 0% | 0% | 2% | 0% | 2% | 18% | 17% | 19% | 46% | 0%
c1ccc(Oc2ccc(Nc3ccnc4cc(-c5ccc(CNCCN6CCOCC6)o5)ccc34)cc2)nc1 [GW567145] | 0% | 7% | 0% | 5% | 0% | 0% | 98% | 44% | 98.4% | 7% | 0% | 0% | 0% | 0% | 0% | 0% | 26% | 0% | 0% | 5%
Cn1cc(-c2[nH]c3cc(NC(=O)[C@H](N)C4CCCCC4)cc4c3c2C=NNC4=O)cn1 | 4% | 10% | 15% | 0% | 1% | 0% | 92.4% | 64% | 77% | 36% | 33% | 22% | 0% | 6% | 27% | 55% | 21% | 5% | 13% | 0%
O=c1[nH]cc(-c2ccc(N3CCOCC3)cc2)c2sc(-c3cn[nH]c3)cc12 [GSK2276055] | 9% | 12% | 6% | 0% | 0% | 2% | 31% | 3% | 0% | 24% | 0% | 0% | 0% | 19% | 0% | 0% | 11% | 0% | 0% | 0%
Cl.c1ccc(-c2ccc3c(Nc4ccc5[nH]ncc5c4)ccnc3c2)nc1 [GW440137] | 0% | 16% | 13% | 0% | 0% | 6% | 46% | 34% | 35% | 31% | 10% | 0% | 4% | 34% | 0% | 0% | 5% | 0% | 15% | 0%
CC(=O)Nc1nc2cnc(Nc3cc(NC(=O)c4cccc(C5(C#N)CC5)c4Cl)ccc3C)nc2s1 | 0% | 55% | 10% | 50% | 10% | 34% | 64% | 14% | 7% | 4% | 0% | 14% | 13% | 0% | 3% | 0% | 28% | 0% | 0% | 12%
C[C@@H]1CC[C@@H](C(=O)Nc2ccccc2)CN1c1cc(-c2ccc3c(N)n[nH]c3c2)nc(N)n1 [GSK2286062] | 0% | 4% | 5% | 0% | 0% | 10% | 14% | 44% | 0% | 0% | 10% | 0% | 0% | 28% | 0% | 0% | 0% | 0% | 13% | 12%
Cc1cccc(Nc2nc(N[C@H]3CCNC3)ncc2C(N)=O)c1.Cl [GSK2197149] | 10% | 15% | 27% | 0% | 12% | 0% | 0% | 13% | 0% | 23% | 1% | 0% | 65% | 25% | 0% | 12% | 7% | 0% | 69% | 0%
COc1ccc(Nc2nccc(N3CCC(NC(=O)Nc4cccc(OC)c4)C3)n2)cc1 (stereo not drawn) [GSK1379742] | 6% | 11% | 9% | 0% | 12% | 0% | 9% | 34% | 4% | 0% | 0% | 0% | 9% | 0% | 0% | 36% | 0% | 0% | 26% | 9%
O=C(Nc1n[nH]c2nc(-c3ccc(O)cc3)ccc12)C1CC1 [SB-710363] | 0% | 0% | 0% | 16% | 0% | 0% | 38% | 0% | 94.6% | 6% | 0% | 0% | 0% | 0% | 63% | 90.2% | 0% | 0% | 0% | 0%
CCS(=O)(=O)c1ccc(OC)c(Nc2nccc(-c3c(-c4cccc(NC(=O)c5c(F)cccc5F)c4)nn4ncccc34)n2)c1 [GSK326180] | 5% | 24% | 15% | 12% | 100% | 12% | 16% | 99.3% | 0% | 100% | 0% | 5% | 13% | 47% | 0% | 0% | 22% | 0% | 22% | 0%
COc1cc(Nc2nccc(-c3c(-c4cccc(NC(=O)c5c(F)cccc5F)c4)nn4ccccc34)n2)cc(OC)c1OC [GSK323521] | 15% | 20% | 14% | 9% | 1% | 8% | 71% | 6% | 0% | 12% | 25% | 36% | 0% | 3% | 0% | 24% | 2% | 0% | 14% | 0%
CCc1ccc(-c2ccc3c(c2)-c2c(cnn2C)S(=O)(=O)N3C)cc1 | 0% | 0% | 0% | 0% | 0% | 1% | 25% | 0% | 0% | 4% | 4% | 6% | 0% | 0% | 0% | 0% | 0% | 38% | 0% | 0%
COc1cccc(C2=C(Nc3ccc(Cl)c(C(=O)O)c3)C(=O)NC2=O)c1 [SB-390769] | 0% | 15% | 0% | 23% | 10% | 10% | 100% | 28% | 5% | 0% | 10% | 0% | 0% | 19% | 0% | 0% | 100% | 0% | 7% | 0%
Cn1cc(-c2ccc3c(c2)CCN3C(=O)Cc2cccc(Cl)c2)c2c(N)ncnc21 [GSK2606590] | 13% | 34% | 15% | 0% | 9% | 8% | 86% | 5% | 0% | 0% | 0% | 10% | 0% | 11% | 0% | 0% | 0% | 0% | 35% | 0%
